Compounds with a hit are over-represented: about 20% of the library has one in this group of screens.
Pf growth 96h – P. falciparum growth inhibition at 96 hour, primary screen for plastid delayed-death inhibitors; P. falciparum luciferase reporter growth, 96 h; Potency, µM (doses to about 28.7 µM), usual class: inhibitors; hit rate 6.9% among 320,000
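Compounds incubated with erythrocytes infected by luciferase-expressing P. falciparum (2% hematocrit, 0.05% parasitemia final) for 96 hours, 37 C in 5% CO2. Growth inhibition scored as decreased luciferase luminescence.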
CHX counter – affects cycloheximide protein synthesis inhibition readout, counter-screen. AID 2314. hit rate 12% among 300,000. cell reporter, cycloheximide protein synthesis inhibition counterscreen. max response, %; in the data active = max response mostly above about 13%, no sharp cut-off; inactive = mostly below about 14%; also: read at 38.3 µM for the half of the compounds with a filed dose
HCMV inh – human cytomegalovirus inhibition | HFF cells, HCMV-luciferase reporter, 72 h; stronger effect = lower value | activity change, negative = inhibition, % at 57.5 µM | hit rate 4.5% among 410,000; in the data active = activity change below about -60%; inconclusive = no clear call, values can overlap the other calls; inactive = above about -39%
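Human foreskin fibroblasts infected with luciferase-reporter HCMV at MOI 1 PFU/cell, compounds at two doses. Luciferase measured 72 h post infection; normalized to buffer-only basal and Salinomycin (10uM) controls.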
Shiga toxin inh – inhibitors of Shiga toxin in Vero cells; inhibition, % at 38.7 µM; Vero cells, Shiga toxin protein synthesis inhibition reporter; AID 2315; hit rate 9.2% among 290,000; in the data active = inhibition mostly above about 28%, no sharp cut-off; inactive = mostly below about 43%
Pf growth 48h – inhibits P. falciparum growth in the first generation, 48 h; P. falciparum luciferase growth in erythrocytes, 48 h; Potency, µM (series often up to 28.7 µM), actives largely listed as inhibitors; hit rate 5.9% among 310,000
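Compounds are pin-transferred into medium, infected erythrocytes (2% hematocrit, 0.1% parasitemia final) are added, and plates sit one parasite generation at 37 C in 5% CO2. Detection reagent is then added and luminescence measured.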
A number is an active result; – = inactive; ? = inconclusive; · = no result given; + = active, no number; [ ] = another dose, or the depositor's remark. Unless noted, calls follow the shape of the dose curve; as a rule, active = well fitted inhibition curve with a large enough effect; inconclusive = small, poorly fitted or top-dose-only effect, or another doubt; inactive = no such curve, though single readings can be large or run the other way.

SMILES	Pf growth 96h	CHX counter	HCMV inh	Shiga toxin inh	Pf growth 48h
COC(=O)C1CCN(C(=O)c2cc(S(=O)(=O)N3CCCCC3)ccc2Cl)CC1	?	·	–	·	–
Cc1ccc(-c2csc(NC(=O)C[n+]3cc(-c4ccccc4)n4c3CCC4)n2)cc1	?	–	–	–	?
COc1ccc(-c2csc(N(CCCN(C)C)C(=O)c3ccc(C)cc3)n2)cc1	?	–	–	–	8.3µM
O=C(NNC(=S)Nc1ccccc1)c1cc(-c2cccnc2)nc2ccccc12	1.2µM	–	–	–	?
O=C(COC(=O)c1ccc(Cl)s1)c1cc2ccccc2o1	·	–	–	–	–
O=C(N/N=C/c1cccc2nccnc12)c1ccncc1	–	–	–	–	–
CNCC(O)CN(c1ccccc1)c1ccccc1 (stereo unspecified)	–	–	–	–	?
CCN(CC)C(=O)COc1ccc(/C=N/NC(=O)c2cc(-c3ccccc3OC)nc3ccccc23)cc1OC	·	·	–	·	·
CCCCC(=O)Nc1cccc2c1C(=O)N(c1ccccc1)C2=O	0.93µM	–	–	–	–
O=C(NC(=S)Nc1cccc2[nH]ncc12)c1ccccc1	–	36	-62	58	–
c1cc(-c2ccc(N3CCOCC3)cc2)n2ccnc2c1	·	·	–	·	·
COc1ccccc1Oc1ccc(N/C=C/C(=O)c2ccc(C)o2)cc1	–	24.8	?	135.5	–[5.75 µM]
O=C(NCCC1=CCCCC1)c1cc(COc2c(F)cccc2F)on1	–	–	–	–	–
NC1=C([N+](=O)[O-])C(c2ccc3c(c2)OCO3)C2=C(CCCC2=O)O1 (stereo unspecified)	?	–	–	–	–
CCOC(=O)c1c(CN2CCOCC2)n(C)c2cc(Br)c(O)c(CN(C)C)c12	?	–	–	–	10.4µM
Cc1ccc(OCc2cc(C(=O)N(C)Cc3cnn(C)c3)no2)cc1C	·	·	–	·	·
CC(NS(=O)(=O)c1ccc(OCC(=O)NCc2cccnc2)cc1)c1ccccc1 (stereo unspecified)	–	–	–	–	–
O=C(NCc1ccc2c(c1)OCO2)c1ccc2c(c1)N(Cc1c(F)cccc1Cl)C(=O)CS2	–	–	-77.9	–	11.7µM
CS(=O)(=O)n1nc(-c2ccc(Cl)cc2)nc1SCc1ccccc1	–	39	–	73	·
COc1cccc(/C=N/NC(=O)CSc2cccc3cccnc23)c1	?	–	-91.6	–	–
Cc1ccc(CNc2ncnc3ccc(-c4c(C)noc4C)cc23)o1	·	–	·	–	·
Cc1ccc(-c2csc(-c3nc(-c4ccc(Br)s4)cs3)n2)cc1	·	·	–	·	·
O=C(NCc1cccc(C(F)(F)F)c1)c1ccc2c(c1)OCO2	?	10.2	–	–	–
COc1cccc(-c2nnc3sc(C4CCCCC4)nn23)c1	–	–	-83.8	–	·
CC(=O)c1ccc(NC(=O)c2nc3ccccc3n(C)c2=O)cc1	·	·	–	·	·
SMILES	Pf growth 96h	CHX counter	HCMV inh	Shiga toxin inh	Pf growth 48h
Cc1cc(C)n(-c2ccc(C(=O)NC3CCCCC3)cc2)n1	–	–	–	39.7	–
CCN1C(=O)[C@H]2[C@@H](c3ccc(-c4ccccc4)cc3)N3CCCC[C@@]3(C(=O)OC)[C@H]2C1=O	?	·	–	·	10.4µM
COc1ccc(Cl)cc1/C=C/c1ccc2cccc(O)c2n1	–	46.0	?	73.0	·
COc1ccc(S(=O)(=O)N2CCC(C(=O)N[C@@H](C)C(=O)NCc3ccco3)CC2)cc1	·	·	–	·	·
COc1cccc(C=NN(C)c2c([N+](=O)[O-])cc(C(F)(F)F)cc2[N+](=O)[O-])c1O	·	·	–	·	·
CN(C)c1ccc(C(CNS(=O)(=O)c2ccc(F)c(F)c2)c2c[nH]c3ccccc23)cc1 (stereo unspecified)	–	–	–	–	–
CCOC(=O)c1cnn(-c2ccccc2)c1N	–	30.9	–	–	·
Cn1c(CCNC(=O)c2ccccc2F)nnc1SCC(=O)Nc1ccccc1F	?	–	–	–	–
CCOc1ccc(Sc2cc(C(=O)NCc3ccc(F)cc3)c3ccccc3n2)cc1	·	·	–	·	·
O=c1c2cnn(-c3ccccc3)c2ncn1Cc1cccnc1	?	–	–	–	–
CC(C)(C)OC(=O)N[C@H](C(=O)OC(C)(C)C)c1ccc(C(F)(F)F)cc1	?	·	–	·	?
Cc1nc(/N=C(\N)Nc2ccccc2)nc2ccccc12	–	16	·	–	–
CN(C)c1ccc(CC(=O)c2nc3ccccc3s2)cc1	3.3µM	67	?	44	?
CC1=C(C(=O)Nc2ccccn2)C(c2ccccc2)n2ncnc2N1 (stereo unspecified)	–	15.1	–	–	–
CCN(CC)CCOC(=O)c1ccc(NC(=O)c2cc3c(s2)-c2ccccc2OC3)cc1	·	·	–	·	·
Cc1ccc(NC(=O)C2CCN(S(=O)(=O)c3c(C)noc3C)CC2)cc1C	?	–	?	–	?
Cc1cccc(-c2ccc3c(c2)C2CC3CCN2Cc2ccc3c(c2)OCO3)c1 (stereo unspecified)	·	·	–	·	·
CC1=C(C(=O)N2CCCCCC2)CC(CC(=O)NCC2CCCCC2)C(=O)N1Cc1ccc(F)cc1 (stereo unspecified)	·	·	–	·	·
O=C(CCC(=O)N1CCN(c2ccccc2F)CC1)c1ccc(F)cc1	–	15.4	–	–	–
COc1cccc(NC(C)C(=O)Nc2cc([N+](=O)[O-])ccc2Cl)c1 (stereo unspecified)	14.7µM	–	–	–	–
COc1ccc(CNC(=O)C/C(C)=N/NC(=O)c2ccccc2OC)cc1	–	–	–	–	–
COc1cc(/C=N\Nc2nncn2N)ccc1OC(C)=O	0.93µM	17	–	–	–
NS(=O)(=O)c1ccc(NC(=O)c2cccc(Cl)c2)cc1	?	–	–	–	–
CC(=O)c1ccc(NC(=O)C2CCCO2)cc1 (stereo unspecified)	–	38.4	–	·	–
Cc1ccc2ccc(C#N)cc2c1O	·	·	–	·	·
SMILES	Pf growth 96h	CHX counter	HCMV inh	Shiga toxin inh	Pf growth 48h
COc1ccccc1/C=N/N(C(C)=O)c1nc(-c2ccc(F)cc2)cs1	–	30	–	–	–
O=C(NC(=S)Nc1ccccn1)c1cc(-c2ccccc2)nc2ccccc12	–	–	–	–	–
Fc1ccc(CO/N=C2\CCCc3nonc32)cc1	–	–	–	–	–
CCCCn1c(C)nc2c(=O)n(C)c(=O)[nH]c21	·	–	–	–	–
COc1ccc(NC(=O)CSc2nnc3ccc(-c4ccncc4)nn23)cc1	–	·	-71	·	–
CC1=CC(C)(C)N(C(=O)C(C)N2C(=O)c3ccccc3C2=O)c2c(C)cc(C)cc21 (stereo unspecified)	·	–	·	–	10µM
C/C(Cn1cnc([N+](=O)[O-])n1)=N/NC(=O)COc1ccccc1Cl	–	–	–	–	–
Cc1ccc(S(=O)(=O)N2[C@@H](CO)CO[C@H]2CC(=O)c2ccccc2)cc1	·	·	–	·	·
Cc1ccc(C)c(NC(=O)C(Sc2nc3ccc(C)cc3[nH]2)c2ccccc2)c1 (stereo unspecified)	?	–	-73.7	–	?
Cc1nc(SC(C)C(=O)NCC2CCCO2)c2cc(-c3ccccc3)sc2n1 (stereo unspecified)	?	·	-89	·	?
COc1nc(-c2ccccc2)ccc1-c1noc(-c2cccnc2)n1	–	8.7	-104	–	–
COc1cccc(C(=O)O/N=C(\N)CS(=O)(=O)c2ccccc2)c1	–	56.3	–	62.9	–
COc1ccc(C2=CC(c3c(C)nn(-c4ccccc4)c3Cl)n3nnnc3N2)cc1OC (stereo unspecified)	?	–	?	–	2.3µM
N#Cc1ccccc1OCc1cn(CC(=O)c2ccc(O)cc2)nn1	·	·	–	·	·

Screening data (PubChem BioAssay)
